# An excerpt weighted towards active compounds, which were near 2.3% of everything screened.
# M1 antag: human M1 muscarinic receptor antagonists, primary screen, CHO-K1 cells, Fluo-8 calcium fluorescence, 1536-well; inhibition, % at 3 µM; 360,000 compounds, 1.3% hits; Muscarinic acetylcholine receptor M1 (Homo sapiens), P11229; CHO-K1 hM1, ACh EC80 antagonist; AID 588852, 2011;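 active means percent inhibition above its own plate's cutoff, namely the mean of that plate's compound wells plus 3 SD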;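 further: peak over basal fluorescence ratio during 140 s after agonist addition; 0% = ACh EC80 plus DMSO and 100% = DMSO alone without agonist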
# Target sequence (P11229 whole entry, looked up): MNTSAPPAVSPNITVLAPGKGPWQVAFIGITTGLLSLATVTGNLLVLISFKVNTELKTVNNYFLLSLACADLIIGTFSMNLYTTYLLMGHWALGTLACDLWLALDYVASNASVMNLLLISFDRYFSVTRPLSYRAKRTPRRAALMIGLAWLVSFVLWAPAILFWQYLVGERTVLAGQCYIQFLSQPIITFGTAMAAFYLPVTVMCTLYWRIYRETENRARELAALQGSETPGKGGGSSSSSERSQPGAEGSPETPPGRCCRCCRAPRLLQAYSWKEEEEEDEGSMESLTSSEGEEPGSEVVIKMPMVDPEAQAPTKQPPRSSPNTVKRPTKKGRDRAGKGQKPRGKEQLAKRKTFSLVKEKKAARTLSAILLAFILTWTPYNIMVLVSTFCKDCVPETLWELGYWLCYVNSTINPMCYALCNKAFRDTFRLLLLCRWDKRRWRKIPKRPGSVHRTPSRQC
# CHO-K1 Ca antag: M1 antagonist counterscreen hit in parental CHO-K1 cells; inhibition, % at 3 µM; ATP-induced calcium, Fluo-8 fluorescence; 360,000 compounds, 0.6% hits;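 active means inhibition above a per-plate cutoff, the plate's mean sample inhibition plus 3 SD, cut at about 24% in these data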;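 further: 0% = DMSO plus EC80 ATP and 100% = DMSO alone without ATP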
# M1 PAM: human M1 muscarinic receptor positive allosteric modulators, primary screen, CHO-K1 cells, Fluo-8 calcium fluorescence, 1536-well; Muscarinic acetylcholine receptor M1 (Homo sapiens), P11229; CHO-K1 hM1, ACh EC20; 0% = ACh EC20, 100% = maximal ACh; activation, % at 3 µM; 360,000 compounds, 0.088% hits; AID 588819, 2011; in the data active means activation above about 19%, passing the limit was not always enough
# CHRM1 agonist: human M1 muscarinic receptor agonists, primary screen, Fluo-8 calcium fluorescence, CHO-K1 cells, HTS | CHO-K1 hM1, agonist mode; 0% DMSO, 100% acetylcholine EC100 | AID 588814, 2011 | activation, % at 3 µM | 360,000 compounds, 0.33% hits;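 active means activation above the run's mean compound activation plus 3 SD, cut at about 16% in these data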;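 further: peak over basal fluorescence ratio within a 140 s kinetic read after compound addition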
# M1 ag parental: counter-screen for M1 agonists: effect in parental CHO-K1 cells; Fluo-8 calcium fluorescence; scaled to maximal ATP response, vehicle zero; activation, % at 3 µM; 360,000 compounds, 0.48% hits; AID 602248, 2012; in the data active means activation above about 15%;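 further: untransfected CHO-K1 host cells lacking M1 receptor as counterscreen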
# CHO-K1 Ca PAM: nonselective calcium activators in parental CHO-K1 cells, primary screen, counter-screen for M1 PAM project, cell-based, Fluo-8 calcium fluorescence, full deck, 1536-well. AID 602247, 2012. ATP EC20; 0% at ATP EC20, 100% at ATP max. activation, % at 3 µM. 360,000 compounds, 0.02% hits;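 active means activation above the run cutoff, the mean activation of all test compounds plus 3 SD, cut at about 40% in these data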;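 further: peak over basal fluorescence ratio in a 140 s read after ATP addition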
# Numbers without * were called inactive; ! = not confirmed by another sample.
SMILES,M1 antag,CHO-K1 Ca antag,M1 PAM,CHRM1 agonist,M1 ag parental,CHO-K1 Ca PAM
CC(NC(=O)COc1ccccc1)C(=O)NCc1ccc(S(N)(=O)=O)cc1 (centres undefined),-20,-9,27*,2,1,15
O=C(Nc1ccc(F)cc1)C(NC1CCCCC1)c1ccccc1 (centres undefined),60*,5,-26,-8,0,-15
CCn1ccnc1CN(C)C(=O)CCc1nnc(CCCc2ccccc2)o1,4,24*,5,-9,0,-15
Cc1ccc(NC2=NC(c3ccc(F)cc3)n3c(nc(C)cc3=O)N2)c(C)c1 (centres undefined),37*,9,-14,-7,0,-4
CC1(C(=O)NS(=O)(=O)c2ccc(F)cc2F)CCN1C(=O)Cc1ccccc1 (centres undefined),3,5,-6,-4,0,-10
N/C(=N\OC(=O)Cc1ccccc1)c1ccccc1Cl,12,1,-6,-5,0,18
NCCCC(=O)N1c2ccccc2Sc2ccc(Cl)cc21,100*,-9,-28,-9,5,22
COc1ccccc1CNCc1ccc(OC)c2ccccc12,-1,-6,-1,1,5,5
COc1ccc(N=Cc2sc(O)c3ccccc23)cc1,30*,11,-11,30*,14,10
CCCN1CCC(=O)N(CCOc2ccccc2)CC1,1,24*,4,-5,3,-18
CCOCC(=O)N1CCCC(C(=O)OCC)C1 (centres undefined),101*,3,0,0,0,5
CC1CCCN(S(=O)(=O)c2ccc(NC(=O)CN3CCN(C)CC3)cc2)C1 (centres undefined),22*,7,-19,-6,0,-2
CCn1ccnc1CNC(=O)c1ccc2oc(CCCc3ccccc3)nc2c1,33*,-2,-21,-4,6,20
COc1ccccc1NS(=O)(=O)c1cccc(-n2c(O)c(C=Nc3ccccc3C(=O)O)c3ccccc3c2=O)c1,70*,-15,-2,-5,-1,17
O=C(CCC1CCCN(Cc2ccc3c(c2)CCO3)C1)NCc1ccc(F)c(F)c1 (centres undefined),33*,12,-30,-12,0,-6
O=C(/C=C/c1cccs1)Nc1nccs1,-13,-11,11,-3,0,9
CCCCCCCCCn1c2c(c(=N)c3c1CCC3)CCC2,31*,18,-9,-1,5,11
COc1cccc(C(=O)OC(C)CN2CCCC2)c1 (centres undefined),39*,-2,-20,-8,0,0
CCOC(=O)c1ccc(N2Cc3ccccc3C2=N)cc1,70*,-10,-21,-6,0,21
Cc1cc(=O)[nH]c(SCC(=O)N2C(C)CCCC2C)n1 (centres undefined),-10,-12,8,-4,0,5
O=C(Nc1ccccc1)OCCCCCOC(=O)Nc1ccccc1,-6,26*,-4,-5,9,0
CN(CC1CCCN(CCc2ccc(Cl)cc2)C1)C(=O)C(=O)c1ccco1 (centres undefined),44*,0,-19,-5,0,-4
CCOC1=C2[C@@H](CN(S(=O)(=O)c3ccc(C)cc3)[C@H]2c2ccccc2F)[C@H]2C(=O)N(C3CCCCC3)C(=O)[C@H]2C1,-15,8,11,-3,0,6
CCc1nc2ccc(C(=O)Nc3cccc(OCC(=O)N(C)C)c3)cn2c1N(C)C(=O)c1ccncc1,-19,-17,9,-2,1,10
CCN(CC)C(=O)C1CCCN(C(=O)CCn2nnnc2CN2CCOCC2)C1 (centres undefined),-14,1,9,-3,0,0
SMILES,M1 antag,CHO-K1 Ca antag,M1 PAM,CHRM1 agonist,M1 ag parental,CHO-K1 Ca PAM
Brc1ccccc1OCCCCCN1CCOCC1,24,-13,-12,-3,1,19
CCCCNc1c(-c2ccc(OC)c(SC3CCCCC3)c2)nc2ccc(C)cn12,49*,33*,-16,1,8,-18
Nc1c(C(=O)NCC2CCCO2)c2nc3ccccc3nc2n1-c1ccccc1 (centres undefined),28*,0,-16,3,5,7
CN(CC(O)COc1ccc(OCC(O)CN(C)C2CCCCC2)cc1)C1CCCCC1 (centres undefined),-15,0,6,-5,0,18
CC(=O)c1cn(N2CCCCC2)c(=O)[nH]c1=O,-5,4,3,-4,0,-1
COc1cc(C(=O)NNC(=S)NC(=O)c2ccc(Cl)cc2)cc(OC)c1OC,0,-1,-14,33*,10,-10
Cn1c(-c2cnn(-c3ccccc3)c2-n2cccc2)n[nH]c1=S,3,-12,0,-5,0,7
O=S(=O)(NC1CCCCC1)c1ccc(N2CCOCC2)nc1,-5,-4,8,-1,19*,20
O=[N+]([O-])/C=C/c1cn(Cc2ccccc2)c2ccccc12,-1,-5,10,1,0,16
O=C(CN(C(=O)c1ccccc1Cl)N1C(=O)C2C3C=CC(C3)C2C1=O)c1cccs1 (centres undefined),-6,-6,3,-3,1,16
C=CCc1cccc2cc(C(=O)NCc3cccnc3)c(=O)oc12,36*,-9,-33,-15,0,-2
NC(=O)c1ccsc1NC(=O)COC(=O)Cc1ccccc1Cl,29,11,-19,5,19*,-3
Cc1ccc(S(=O)(=O)C(c2ccccc2)c2c(C)noc2C)cc1 (centres undefined),-3,1,0,-8,0,5
CCOC(=O)N1CCC(NC(=O)c2cc(C(=O)Nc3ccc(S(=O)(=O)N4CCCCC4)cc3)ccc2CO)CC1,-5,-1,8,4,19*,12
C=CCSc1nsc(NC(=O)Nc2ccc(F)cc2)n1,31*,25*,-13,5,14,13
CCOc1ncccc1C(=O)NC(C)CCc1ccccc1 (centres undefined),-9,-7,5,-5,19*,14
CC(=O)c1ccc(N(C(=O)CS(=O)CC(=O)Nc2ccc(F)cc2)C(C(=O)NC2CCCCC2)c2cccs2)cc1 (centres undefined),-2,25*,-1,-5,-1,-11
C[N+]1(CC(O)c2ccccc2)CCCCCC1 (centres undefined),3,-6,-9,-9,0,0
CC(C)CC1(C)NC(=O)N(CC(=O)Nc2ccccc2Br)C1=O (centres undefined),-7,-15,3,-2,1,16

# From PubChem BioAssay
